Data taken from PubChem BioAssay (Tox21).
Unmarked numbers belong to inactive results. Records with an inconclusive call do not appear. The source made the active and inactive calls. Unless noted, calls come from the whole dose curve; as a rule, active = well fitted curve in the direction sought with a large enough effect in the repeat runs; inconclusive = weak or mixed curves; inactive = no such curve, though single readings can be large; an effect the other way counts as inactive or inconclusive.

Test: qHTS assay for small molecule disruptors of the mitochondrial membrane potential - cell viability (AID 720634; calls by dose curve;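 note: human HepG2 liver cancer cells; nearly all actives have a fitted effect of over 20% in size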)
Details: HepG2 viability, ATP luminescence (CellTiter-Glo), 1 h; series mostly up to 83.2 µM; activity change, negative = cytotoxicity: at the top concentration
Outline: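 Cells: HepG2, 2,000/well, attached overnight. Compound 1 hr, 37 C/5% CO2. +m-MPI dye, +CellTiter-Glo 30 min RT. Readout: luminescence (ATP).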
% is set by controls: 0 for no effect and ±100 for the full control effect.

Structure (SMILES)	activity change, negative = cytotoxicity	Potency
C=C(C)C(=O)OC(C)C	8.76%	–
OCC1CC2CC1C1CCC(CO)C21 (stereo not given)	6.05%	–
CCCCCCCCN(C)C	5.5%	–
CC[C@H](C)[C@H](N)C(=O)O	7.38%	–
CCN(CC)CCc1nc(-c2ccccc2)no1	5.26% [at 39.1 µM]	–
CCCCCCCCCCCCCCCC(=O)OC/C=C(C)/C=C/C=C(C)/C=C/C1=C(C)CCCC1(C)C	–	inactive
CCOC(=O)CC(=O)c1cc(F)c(Cl)nc1Cl	-2.23% [at 95.3 µM]	–
CC(=O)O[C@H]1C[C@@H]2CC[C@@H]3[C@H](CC[C@@]4(C)[C@H]3C[C@H]([N+]3(C)CCCCC3)[C@@H]4OC(C)=O)[C@@]2(C)C[C@@H]1N1CCCCC1	-1.5%	–
Cc1ccc(C)o1	9.43% [at 95.3 µM]	–
CC(C)CCCC(C)CCO (stereo not given)	6.24%	–
COc1ccc2[nH]c(S(=O)Cc3ncc(C)c(OC)c3C)nc2n1 (stereo not given)	-0.972%	–
NC(=S)N/N=C/c1cccnc1	6.54%	–
CC(C)c1ccccc1C(C)C	4.91%	–
NCc1ccccc1	8.01%	–
CC(C)(C)c1ccc(S)cc1	2.29%	–
CNS(=O)(=O)Cc1ccc2[nH]cc(CCN(C)C)c2c1	11.1%	–
COc1ccccc1OC(=O)Oc1ccccc1OC	-19.9%	–
Cc1c(Cn2ccnc2)c2ccccc2n1CCC(=O)O	3.78%	–
O=[N+]([O-])c1cc[n+]([O-])cc1	-8.61%	–

Structure (SMILES)	activity change, negative = cytotoxicity	Potency
CCOc1cc(OCC)c(C(=O)CCC(=O)O)cc1OCC	-4.72%	–
O=S(=O)(O)c1ccc(O)c2ncccc12	7.87%	–
CC[C@]12CCCN3CCc4c(n(c5ccccc45)C(=O)C1)[C@@H]32	6.37% [at 39.1 µM]	–
CC(C)(C)C(=O)OCOP(=O)(COCCn1cnc2c(N)ncnc21)OCOC(=O)C(C)(C)C	24.9%	–
N#CCc1cccc(C(F)(F)F)c1	3.5%	–
O=C=NC1CCC(CC2CCC(N=C=O)CC2)CC1 (stereo not given)	6.49%	–
Cc1cc(NC(=O)C(=O)O)cc(C)c1Oc1ccc(O)c2c1CCC2	2.38%	–
CC(C)CC=O	-7.33%	–
Nc1ccc(C(=O)Nc2ccccc2N)cc1	5.12%	–
O=c1c2ccccc2nnn1CCl	8.55%	–
Cc1ccc(C(C)c2ccc(C)c(C)c2)cc1C	-11%	–
C=CCCCCCC	7.31%	–
CC(=O)N(O)CCCCCNC(=O)CCC(=O)N(O)CCCCCNC(=O)CCC(=O)N(O)CCCCCN	9.88% [at 39.1 µM]	–
FC(F)(F)C(F)(F)C(F)(F)C(F)(F)C(F)(F)C(F)(F)CCI	-6.36%	–
COCCOCCOCCOCCOC	5.58%	–
CCCCCCCCCC(=O)OCC	7.51%	–
Cc1ccc(C(=O)C(C)CN2CCCCC2)cc1 (stereo not given)	–	inactive
CCN(CCO)CCCC(C)Nc1ccnc2cc(Cl)ccc12 (stereo not given)	2.04%	–
Cc1cc(CC(=O)O)c(C)n1-c1ccc(Cl)cc1	-3.65%	–

Test: qHTS assay for small molecule disruptors of the mitochondrial membrane potential (AID 720635); note: potency is the fitted concentration of half-maximal effect
Details: HepG2 mitochondrial membrane potential, Mito-MPS dye ratio; series mostly up to 83.2 µM; ratio activity, negative = MMP loss: at the top concentration
Outline: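 HepG2 cells exposed to compound 1 hr at 37C, then Mito-MPS dye 30 min. Ratio read of aggregate (540/590 nm) versus monomer (490/535 nm) fluorescence.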

Structure (SMILES)	ratio activity, negative = MMP loss	Potency
OCC1CC2CC1C1CCC(CO)C21 (stereo not given)	-10.8%	–
CCCCCCCCN(C)C	8.32%	–
CCN(CC)CCc1nc(-c2ccccc2)no1	1.91% [at 39.1 µM]	–
CCCCCCCCCCCCCCCC(=O)OC/C=C(C)/C=C/C=C(C)/C=C/C1=C(C)CCCC1(C)C	–	inactive
CCOC(=O)CC(=O)c1cc(F)c(Cl)nc1Cl	17.5% [at 95.3 µM]	–
CC(=O)O[C@H]1C[C@@H]2CC[C@@H]3[C@H](CC[C@@]4(C)[C@H]3C[C@H]([N+]3(C)CCCCC3)[C@@H]4OC(C)=O)[C@@]2(C)C[C@@H]1N1CCCCC1	-22.3%	–
Cc1ccc(C)o1	22.5% [at 95.3 µM]	–
CC(C)CCCC(C)CCO (stereo not given)	18.3%	–
COc1ccc2[nH]c(S(=O)Cc3ncc(C)c(OC)c3C)nc2n1 (stereo not given)	-8.55%	–
NC(=S)N/N=C/c1cccnc1	10.5%	–
NCc1ccccc1	29.9%	–
CC(C)(C)c1ccc(S)cc1	5.37%	–
CNS(=O)(=O)Cc1ccc2[nH]cc(CCN(C)C)c2c1	–	29.8 µM (active)
COc1ccccc1OC(=O)Oc1ccccc1OC	-6.04%	–
Cc1c(Cn2ccnc2)c2ccccc2n1CCC(=O)O	-18.1%	–
O=[N+]([O-])c1cc[n+]([O-])cc1	-27.8%	–
O=S(=O)(O)c1ccc(O)c2ncccc12	16.4%	–
CC[C@]12CCCN3CCc4c(n(c5ccccc45)C(=O)C1)[C@@H]32	6.24% [at 39.1 µM]	–
N#CCc1cccc(C(F)(F)F)c1	18.3%	–
Nc1ccc(C(=O)Nc2ccccc2N)cc1	–	13.3 µM (active)
O=c1c2ccccc2nnn1CCl	37.7%	–
Cc1ccc(C(C)c2ccc(C)c(C)c2)cc1C	-13%	–
C=CCCCCCC	20.7%	–
FC(F)(F)C(F)(F)C(F)(F)C(F)(F)C(F)(F)C(F)(F)CCI	29.1%	–
COCCOCCOCCOCCOC	22.1%	–
CCCCCCCCCC(=O)OCC	25.6%	–
Cc1ccc(C(=O)C(C)CN2CCCCC2)cc1 (stereo not given)	13%	–
CCN(CCO)CCCC(C)Nc1ccnc2cc(Cl)ccc12 (stereo not given)	23.4%	–
Cc1cc(CC(=O)O)c(C)n1-c1ccc(Cl)cc1	24.1%	–

Test: qHTS assay to test for compound auto fluorescence at 590 nm (red) in HepG2 cells (AID 720674)
Details: HepG2 autofluorescence, red 540/590 nm, 1 h; series mostly up to 91.3 µM; fluorescence, relative to Rose Bengal: at the top concentration
Outline: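 Fluorescence at 590 nm emission following 540 nm excitation was recorded from HepG2 wells one hour after compound transfer, with DMSO-only wells as vehicle and Rose Bengal sodium equivalency as the scale.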

Structure (SMILES)	fluorescence, relative to Rose Bengal	outcome
C=C(C)C(=O)OC(C)C	-0.429%	–
OCC1CC2CC1C1CCC(CO)C21 (stereo not given)	0.0482%	–
CCCCCCCCN(C)C	0.149%	–
CC[C@H](C)[C@H](N)C(=O)O	0.0799% [at 46 µM]	–
CCN(CC)CCc1nc(-c2ccccc2)no1	0.351% [at 18.6 µM]	–
CCCCCCCCCCCCCCCC(=O)OC/C=C(C)/C=C/C=C(C)/C=C/C1=C(C)CCCC1(C)C	–	inactive
CCOC(=O)CC(=O)c1cc(F)c(Cl)nc1Cl	0.0369% [at 95.7 µM]	–
CC(=O)O[C@H]1C[C@@H]2CC[C@@H]3[C@H](CC[C@@]4(C)[C@H]3C[C@H]([N+]3(C)CCCCC3)[C@@H]4OC(C)=O)[C@@]2(C)C[C@@H]1N1CCCCC1	0.027% [at 46 µM]	–
Cc1ccc(C)o1	0.412%	–
CC(C)CCCC(C)CCO (stereo not given)	-0.1%	–
COc1ccc2[nH]c(S(=O)Cc3ncc(C)c(OC)c3C)nc2n1 (stereo not given)	-0.239% [at 46 µM]	–
NC(=S)N/N=C/c1cccnc1	-0.836% [at 46 µM]	–
CC(C)c1ccccc1C(C)C	-0.0149%	–
NCc1ccccc1	-0.746%	–
CC(C)(C)c1ccc(S)cc1	-0.316%	–
CNS(=O)(=O)Cc1ccc2[nH]cc(CCN(C)C)c2c1	0.0579% [at 46 µM]	–
COc1ccccc1OC(=O)Oc1ccccc1OC	-0.525% [at 46 µM]	–
Cc1c(Cn2ccnc2)c2ccccc2n1CCC(=O)O	-0.868% [at 46 µM]	–
O=[N+]([O-])c1cc[n+]([O-])cc1	-0.257%	–

Structure (SMILES)	fluorescence, relative to Rose Bengal	outcome
CCOc1cc(OCC)c(C(=O)CCC(=O)O)cc1OCC	-0.237% [at 46 µM]	–
O=S(=O)(O)c1ccc(O)c2ncccc12	-0.121%	–
CC[C@]12CCCN3CCc4c(n(c5ccccc45)C(=O)C1)[C@@H]32	-0.674% [at 18.6 µM]	–
CC(C)(C)C(=O)OCOP(=O)(COCCn1cnc2c(N)ncnc21)OCOC(=O)C(C)(C)C	0.551% [at 46 µM]	–
N#CCc1cccc(C(F)(F)F)c1	-0.184%	–
O=C=NC1CCC(CC2CCC(N=C=O)CC2)CC1 (stereo not given)	0.264%	–
Cc1cc(NC(=O)C(=O)O)cc(C)c1Oc1ccc(O)c2c1CCC2	-0.0924%	–
CC(C)CC=O	-0.067%	–
Nc1ccc(C(=O)Nc2ccccc2N)cc1	0.642% [at 46 µM]	–
O=c1c2ccccc2nnn1CCl	0.363%	–
Cc1ccc(C(C)c2ccc(C)c(C)c2)cc1C	0.141%	–
C=CCCCCCC	0.417%	–
CC(=O)N(O)CCCCCNC(=O)CCC(=O)N(O)CCCCCNC(=O)CCC(=O)N(O)CCCCCN	0.119% [at 18.6 µM]	–
FC(F)(F)C(F)(F)C(F)(F)C(F)(F)C(F)(F)C(F)(F)CCI	0.0639% [at 46 µM]	–
COCCOCCOCCOCCOC	-0.012%	–
CCCCCCCCCC(=O)OCC	0.545%	–
Cc1ccc(C(=O)C(C)CN2CCCCC2)cc1 (stereo not given)	–	inactive
CCN(CCO)CCCC(C)Nc1ccnc2cc(Cl)ccc12 (stereo not given)	-0.103% [at 46 µM]	–
Cc1cc(CC(=O)O)c(C)n1-c1ccc(Cl)cc1	0.529% [at 46 µM]	–
